# Tau fluor counter = counter-screen for tau fibril formation inhibitors. Potency, µM (highest dose often 57.7 µM), for inactives: top-dose activity change, negative = decrease. AID 1463. tau K18 P301L Alexa594 fluorescence, heparin fibrillization. 0.93% of 280,000 active; further: potency means the concentration at half of the fitted maximal effect; nearly all actives have a fitted effect of over 55% in size
#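 Human K18 P301L tau (15 uM unlabeled plus 0.24 uM Alexa 594-labeled, final) in 100 mM sodium acetate pH 7 was mixed with compound and 20 uM heparin and incubated 6 hr at 37 C.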
# Tau FP inhib = blocks human tau fibril formation measured by polarization; K18 P301L tau heparin fibrillization, Alexa594 FP, 6 h; Potency, µM (highest dose often 57.7 µM), without a hit: at the highest dose activity, negative = inhibition, actives largely listed as inhibitors; 0.39% of 280,000 active; further: potency means the concentration at half of the fitted maximal effect; nearly all actives have a fitted effect of over 55% in size
#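 Recombinant K18 P301L […], labeled with Alexa 594 at 0.24 uM over 15 uM unlabeled; heparin inducer 20 uM final; 37 C, 6 hr; FP endpoint.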
# Tau fibril ThT = inhibitors of human tau fibril formation, thioflavin T binding; recombinant tau K18 P301L, heparin-induced fibrillization, ThT fluorescence; Potency, µM (top dose mostly 57.4 µM), without a hit: at the highest dose activity, negative = inhibition, most hits filed as inhibitors; 2.1% of 270,000 active; AID 1460; further: potency means the concentration at half of the fitted maximal effect; nearly all actives have a fitted effect of over 55% in size
#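 ThT emission at 510 nm, taken 1 hr after adding 30 uM dye, quantifies aggregates formed when 20 uM heparin acts on human tau K18 P301L for 6 hr at 37 C.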
# TexasRed fluor = Texas Red fluorescence interference in TRb-SRC2 counter-screen; TRb/SRC2 Texas Red total fluorescence interference; 0.29% of 280,000 active; Potency, µM (doses to about 106 µM), inactives show at the highest dose fluorescence change, negative = quenching; active means well fitted curve in either direction with a large enough effect; inconclusive means small, poorly fitted or top-dose-only effect; further: potency means the concentration at half of the fitted maximal effect
#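 Flags fluorescent or light-absorbing compounds by total fluorescence, S + 2P, at 555 nm excitation and 632 nm emission. Mixture: 20 nM Texas Red SRC2 peptide, 0.6 uM human TRb LBD, 1 uM T3, 5% DMSO; compound exposure 5 h at ambient temperature.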
# PNC inhibitor = inhibitors of perinucleolar compartment assembly; AID 2417; activity change (PNC), negative = inhibition, % at 10 µM; 3.1% of 140,000 active; PC3M PTB-GFP, PNC prevalence imaging, 16 h; active compounds read low;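 active means readout at or below -70, meaning at least 70% loss of cells showing the perinucleolar compartment, a nuclear body marking cancer cells; inconclusive means readout between -30 and a set limit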;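 further: plate controls were DMSO wells for no effect and camptothecin positive control wells for full effect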
#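 PC3M cells stably expressing PTB-GFP, 750–1000 cells/well, treated 16 h at 37 °C with compound (23 nl of library stock), in duplicate. After paraformaldehyde fixation and Hoechst stain, imaged at 20x; PNC prevalence scored by image analysis.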
# TRb-SRC2 inh = TRbeta-SRC2 interaction inhibition; Potency, µM (series often up to 106 µM), without a hit: top-dose activity change, negative = inhibition, usual class: inhibitors; TRbeta-SRC2 peptide binding, fluorescence polarization; receptor liganded with 1 µM T3; 0.065% of 280,000 active;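 further: potency means the concentration at half of the fitted maximal effect; plate controls were bound peptide for no effect and peptide without receptor for full effect; nearly all actives have a fitted effect of over 50% in size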
# Target sequence (P10828 whole entry, looked up): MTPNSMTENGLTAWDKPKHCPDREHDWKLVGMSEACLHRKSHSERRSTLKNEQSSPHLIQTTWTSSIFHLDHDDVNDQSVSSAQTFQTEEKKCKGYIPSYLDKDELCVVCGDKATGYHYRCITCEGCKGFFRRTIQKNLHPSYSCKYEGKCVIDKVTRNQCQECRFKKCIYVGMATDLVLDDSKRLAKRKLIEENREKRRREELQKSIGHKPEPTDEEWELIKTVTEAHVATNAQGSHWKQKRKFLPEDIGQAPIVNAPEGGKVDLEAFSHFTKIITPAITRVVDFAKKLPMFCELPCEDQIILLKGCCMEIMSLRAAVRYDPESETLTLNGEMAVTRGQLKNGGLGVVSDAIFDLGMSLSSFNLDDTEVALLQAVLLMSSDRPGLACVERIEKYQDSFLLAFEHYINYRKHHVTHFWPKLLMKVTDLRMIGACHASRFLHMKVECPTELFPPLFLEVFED
#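 TRb LBD 0.6 uM + Texas Red SRC2 peptide 20 nM, 1 uM T3, Tris buffer w/ 5% DMSO; compound pinned, 5 h RT; FP read ex 555/em 632; normalized to unbound and bound controls.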
# An asterisk follows results filed as active; ? = inconclusive; nt = not tested or not shown; [ ] = dose if it differs, or a comment. Sampled rows, rich in hits. Any-hit rate of the full collection: about 4.6%. Unless noted, the call rests on the fitted dose curve; in most records, active means well fitted curve in the direction sought with a large enough effect; inconclusive means small, poorly fitted or top-dose-only effect, or another doubt; inactive means no such curve, though single readings can be large; an effect the other way counts as inactive or inconclusive. Unless noted, on the % scale 0 is the no-effect control and ±100 the full control effect.
SMILES,Tau fluor counter,Tau FP inhib,Tau fibril ThT,TexasRed fluor,PNC inhibitor,TRb-SRC2 inh
Clc1nnc(NN=C2CCCC2)c2ccccc12,?,-11.7%,25.1µM*,-2.5%,30.8,7.4%
COc1ccc(N2CC(NC(=O)c3cccs3)CC2=O)cc1 (stereo not drawn),2.6%,-1.7%,3.1%,1.7%,nt,1.8%
Cc1ccc(N/N=C2\CC(=O)c3ccccc32)cc1Cl,?,?,7.08µM*,0.6%,nt,2.6%
CNc1ncnc2c1ncn2[C@@H]1O[C@H](CO)[C@@H](O)[C@@H]1O,nt,nt,nt,-7.2%[53 µM],nt,-1.1%[53 µM]
COCc1cc(C)nc2sc(C(=O)N3CCCC3)c(N)c12,-4.9%,4.9%,-19.6%,-2.2%,-116.6*,-4.7%
CCNC(=O)c1c(N)sc2c1CCCCC2,-18.8%,?,31.6µM*,4.7%,-5.7,-4.0%
CC(C)=CCCC1=CCC2C(=O)NNC(=O)C2C1 (stereo not drawn),-2.0%,-1.3%,-5.0%,-2.4%,?,-2.6%
O=C1OCCC1Sc1nc2ccccc2c(=O)n1Cc1ccc(F)cc1 (stereo not drawn),-27.6%,-2.9%,-17.5%,-10.2%,7.2,2.8%
CCOc1cc(S(=O)(=O)NCCc2c(C)[nH]c3ccc(C)cc23)ccc1F,?,?,-7.9%,-3.0%,nt,5.7%
Cc1nnc2c(N3CCN(c4ccccc4)CC3)nc3ccc(C(=O)c4ccccc4)cc3n12,-7.0%,1.4%,-2.5%,-1.5%,nt,-9.6%
CCN(CC)c1ccc(N=Cc2c(C)[nH]c3ccccc23)cc1,?,?,8.91µM*,?,?,?
CCOC(=O)c1ccc(NC(=O)Nc2ccc3snnc3c2)cc1,-24.6%,11.2µM*,3.9%,-4.9%,nt,4.9%
COc1cccc2nc3cc(C)c(C)cc3nc12,-26.9%,?,22.4µM*,-9.0%,nt,3.5%
Cc1ccc(NCC(=O)N=Nc2c(O)[nH]c3ccc([N+](=O)[O-])cc23)cc1,25.1µM*[quencher],2.9%,15.8µM*,?,nt,-13.7%
COc1ccc(Nc2cc(C(=O)NCc3ccccc3)c3ccccc3n2)cc1,?,?,-13.0%,0.1%,nt,-0.9%
Cc1nnc(C)n1/N=C/c1ccc(C(=O)O)cc1,8.7%,-0.8%,-0.5%,-5.2%,10.9,-20.1%
O=C(NNc1ccc(C(F)(F)F)cc1[N+](=O)[O-])c1ccc(NS(=O)(=O)c2ccc(F)cc2)cc1,11.2µM*[quencher],?,14.1µM*,-0.4%,-11.6,6.1%
Cc1cc2cc(CNC(=O)c3ccc(S(=O)(=O)N4CCOCC4)cc3)ccc2n1C,-5.1%,?,?,44.7µM*[fluorescent],21.5,39.8µM*
COc1ccc(CNC(=O)C2=CC(c3ccc(OC)c(OC)c3)=NS(=O)(=O)N2C)cc1,?,4.7%,-17.5%,-2.1%,nt,-1.2%
Cc1ccc(/C=N/n2cc(-c3ccccc3)[nH]c2=S)s1,?,-11.8%,?,-3.8%,nt,-0.3%
CN1C(=O)/C(=C2\SC(=S)N(CC3CCCO3)C2=O)c2ccccc21 (stereo not drawn),-16.1%,5.5%,-12.4%,1.4%,-27.1,-5.7%
Cc1ccc(S(=O)(=O)N(CC(=O)N(C)C)c2cccc([N+](=O)[O-])c2)cc1,2.8%,1.3%,4.1%,1.9%,nt,-1.6%
Cc1ccc(S(=O)(=O)NCCOc2nc(N(C)C)nc(N3CCOCC3)n2)cc1,-1.4%,0.9%,-0.3%,2.5%,-92.7*,2.3%
COc1ccc(-c2nc(-c3ccncc3)no2)cc1OC,-1.9%,-1.9%,?,-1.6%,36.7,-13.9%
OCCN(Cc1ccccc1)Cc1nc(CC2CC2)no1,0.3%,6.0%,-8.8%,-0.9%,nt,-9.3%
Cc1c(C#N)c(O)n(C)c(=O)c1N=Nc1ccc(S(N)(=O)=O)cc1,-10.4%,0.6%,3.98µM*,-2.8%,nt,0.8%
Cc1ccc(CONC(=O)/N=C/N(C)C)cc1,3.3%,-7.3%,0.3%,5.1%,19.7,-3.3%
